In PubChem BioAssay:

Columns and labels:
[1] = tested on: Human papillomavirus type 1a protein E7 (residues 44-93); assay: HPV1a E7 fragment binders on microarrays, primary screen, biochemical, small-molecule microarray, residues 44-93, 635 nm fluorescence (AID 1108); conditions: small-molecule microarray binding, fluorescence 635 nm; higher = more signal;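 further: E7 fragment applied at 1 µg/mL in TBST for 1 h at 4 C; score combines spot fluorescence with its signal to noise ratio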
[2] = modulators of HCV replicon luciferase signal, primary screen, HCV replication inhibitor project, Huh7 cells, luciferase reporter (AID 1109); conditions: 48 h, higher = more signal;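 further: huh7 hepatoma cells harbouring a luciferase neomycin HCV replicon reporter; luciferase luminescence as measure of HCV replicon replication; test concentration not given here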
[3] = target: Left-right determination factor 2 (Homo sapiens) (UniProt O00292); assay: LEFTY2 binders on small-molecule microarrays, primary screen, biochemical, small-molecule microarray, 635 nm fluorescence scan (AID 1110); conditions: LEFTY2 binding, higher = more signal
Sequence of Left-right determination factor 2 (Homo sapiens) (O00292 whole entry, looked up): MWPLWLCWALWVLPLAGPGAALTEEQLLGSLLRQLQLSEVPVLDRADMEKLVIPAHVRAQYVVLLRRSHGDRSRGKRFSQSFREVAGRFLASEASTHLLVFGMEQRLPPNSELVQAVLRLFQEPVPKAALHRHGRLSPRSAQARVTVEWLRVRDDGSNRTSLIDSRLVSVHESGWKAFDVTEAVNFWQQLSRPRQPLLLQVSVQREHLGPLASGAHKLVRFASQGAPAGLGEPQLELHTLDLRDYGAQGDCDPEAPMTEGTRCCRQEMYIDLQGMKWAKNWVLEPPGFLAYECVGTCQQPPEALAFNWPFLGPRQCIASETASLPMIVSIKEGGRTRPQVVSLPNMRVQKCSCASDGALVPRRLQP

[4] = target: Calmodulin-1 (Homo sapiens) (UniProt P0DP23); assay: CALM1 binders on microarrays, EGTA buffer, profiling panel, biochemical, small-molecule microarray, Cy5-labelled CALM1 (AID 1111); conditions: Cy5-CALM1 binding fluorescence, higher = more signal;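 further: labelled calmodulin applied in Tris saline Tween buffer holding calcium plus EGTA and DTT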
[5] = target: Calmodulin-1 (Homo sapiens) (UniProt P0DP23); assay: calcium-bound CALM1 binders on microarrays, profiling panel, artefact control for SMM control-protein annotation, biochemical, small-molecule microarray, Cy5-labelled CALM1, plus calcium (AID 1112); conditions: Cy5-CALM1 binding fluorescence, higher = more signal;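 further: score merges spot fluorescence with signal to noise from triplicate slides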
[6] = small-molecule microarray binders of probe aWnt5a, primary screen, biochemical, biotinylated probe, 635/667 nm fluorescence (AID 1113); conditions: higher = more signal;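 further: score merges 667 nm fluorescence intensity with signal-to-noise per printed feature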
[7] = small-molecule microarray binders of probe aShh, primary screen, biochemical, biotinylated probe, 635/667 nm fluorescence (AID 1114); conditions: higher = more signal;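 further: probe is biotin-labelled aShh protein from a stem cell growth factor screen; measures binding of labelled protein to compounds printed on the slide; score merges feature fluorescence at 667 nm with signal-to-noise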
[8] = small-molecule microarray binders of probe aNog, primary screen, biochemical, biotinylated probe, 635/667 nm fluorescence (AID 1115); conditions: higher = more signal;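 further: probe is biotinylated aNog protein used at 0.15 µg/mL for 1 h at 4 C; z-score combines 667 nm fluorescence of each spot with its signal to noise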
[9] = target: Torsin-1A-interacting protein 1 (Homo sapiens) (UniProt Q5JTV8); assay: LAP1 binders from COS7 cell lysate, primary screen, small-molecule microarray, 635/667 nm fluorescence (AID 1116); conditions: COS7-hLAP1 lysate binding, 635 nm fluorescence, higher = more signal
Sequence of Torsin-1A-interacting protein 1 (Homo sapiens) (Q5JTV8 whole entry, looked up): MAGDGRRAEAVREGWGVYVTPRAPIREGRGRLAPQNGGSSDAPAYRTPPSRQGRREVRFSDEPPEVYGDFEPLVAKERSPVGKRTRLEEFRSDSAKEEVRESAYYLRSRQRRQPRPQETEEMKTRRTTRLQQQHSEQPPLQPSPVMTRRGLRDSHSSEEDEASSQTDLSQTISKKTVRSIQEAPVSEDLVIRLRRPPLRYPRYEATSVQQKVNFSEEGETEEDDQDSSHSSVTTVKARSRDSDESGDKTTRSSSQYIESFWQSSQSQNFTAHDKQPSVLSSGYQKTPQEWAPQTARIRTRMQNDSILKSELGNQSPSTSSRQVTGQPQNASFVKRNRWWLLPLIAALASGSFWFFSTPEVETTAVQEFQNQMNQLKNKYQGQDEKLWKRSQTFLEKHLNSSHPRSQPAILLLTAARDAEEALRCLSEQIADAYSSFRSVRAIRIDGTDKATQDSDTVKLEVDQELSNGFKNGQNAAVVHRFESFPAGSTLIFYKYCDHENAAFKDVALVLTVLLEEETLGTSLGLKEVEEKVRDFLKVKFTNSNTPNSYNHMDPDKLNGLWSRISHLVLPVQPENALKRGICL

[10] = target: Alpha-bungarotoxin (Bungarus multicinctus) (UniProt P60615); assay: alpha-bungarotoxin binders on microarray, profiling panel, artefact control for SMM control protein annotation, biochemical, small-molecule microarray, Alexa647 label, 635/667 nm fluorescence (AID 1117); conditions: alpha-BTX-A647 binding fluorescence, higher = more signal
Sequence of Alpha-bungarotoxin (Bungarus multicinctus) (P60615 whole entry, looked up): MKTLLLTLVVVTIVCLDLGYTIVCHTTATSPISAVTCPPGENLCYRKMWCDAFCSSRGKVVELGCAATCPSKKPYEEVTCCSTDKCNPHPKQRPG

Compound	composite z-score [1]	z-score [2]	composite z-score [3]	composite z-score [4]	composite z-score [5]	composite z-score [6]	composite z-score [7]	composite z-score [8]	composite z-score [9]	composite z-score [10]
COCCOC(=O)N1C(=O)[C@@]2(c3cc(C#CCNC(N)=O)ccc31)[C@H](c1ccccc1OCCO)N1[C@H](c3ccccc3)[C@H](c3ccccc3)OC(=O)[C@H]1[C@@H]2C(=O)N1CCCCCCC1	0.6	-1.84	0.621	1.47	0.716	0.14	0.31	-0.499	1.02	1.68
CC(C)C(=C=CC[C@H](O)c1cccc(OCCO)c1)C[C@H](O)c1ccccn1	0.106	-0.423	-0.256	-0.356	-0.78	-0.096	-0.289	-0.147	-0.334	-0.579
[N-]=[N+]=NCc1ccccc1[C@H]1OC(c2ccc(OCCCO)cc2)=N[C@@]1(Cc1ccccc1N=[N+]=[N-])C(N)=O	1.44	-1	0.373	1.1	0.613	0.117	-0.111	0.924	0.154	1.03
CCCCC(=C=CC[C@H](O)c1ccccc1OCCO)CCO	0.5	-1.69	-0.115	-0.541	-0.533	-0.0031	-0.108	0.0796	0.228	0.124
C[N+](C)(C)CCCC[C@@H]1NC(=O)[C@H]2C[C@@H](C(=O)O)[C@@H](c3ccc(O)cc3)N2C1=O	0.315	3.08	0.436	-0.171	0.11	-0.147	-0.375	-0.14	1.74	0.343
COC(=O)[C@@]1(Cc2ccc(F)cc2)[C@H]2c3cc(C(=O)N(C)C)n(Cc4cccc5ccccc45)c3C[C@H]2CN1C(=O)c1ccccc1	1.12	-1.57	-0.856	0.0818	0.189	0.492	1.76	1.53	1.17	-0.145
CO[C@H]1O[C@H](CO)[C@@H](OC(=O)Nc2cccc(F)c2)[C@H](OC(=O)Nc2ccc3c(c2)OCO3)[C@@H]1OC(=O)Nc1ccc2c(c1)OCO2	1.5	-1.14	-0.0699	0.911	-1.04	0.0186	0.214	0.724	1.46	1.02
C=CC[C@]12N=C(c3ccc(OCCCO)cc3)O[C@H]1c1ccccc1N(CCC)C2=O	0.685	-1.99	0.546	0.117	-0.267	0.0344	0.187	0.993	1.46	0.666
COc1c(C)cc(-c2cc3c(c(CCc4ccccc4)n2)[Si](C(C)C)(C(C)C)O[C@H]3c2ccccc2)cc1C	-0.52	-3.84	-0.124	0.261	0.502	0.0136	0.0008	0.0225	-0.445	-0.176
CCOC(=O)C[C@H]1[C@H](OC(=O)c2cc3ccccc3oc2=O)[C@@H](NC(=O)Cc2ccc(OC)cc2)c2cc(OCCCO)ccc2N1C(=O)Cc1ccc(OC)cc1	0.351	-1.73	0.594	-0.326	-0.54	-0.096	-0.145	-0.0428	0.0475	0.329
COc1cc2c(cc1OC)CN(C(=O)[C@@H]1[C@H]3C(=O)O[C@H](c4ccccc4)[C@H](c4ccccc4)N3[C@H](c3ccc(O)cc3)[C@@]13C(=O)Nc1ccc(C#CC4=CCCCC4)cc13)CC2	0.244	-1.49	0.512	1.07	0.319	0.0044	-0.011	0.14	0.635	0.891
COc1ccc([Si](C)(C)[C@H]2[C@H](CC(=O)N3CCC[C@H]3CO)O[C@@]3(C(=O)N(C)c4c(Br)cc(C)cc43)[C@@H]2C)cc1	1.45	-2	0.946	0.783	0.339	1.19	1.28	0.241	0.128	1.26
CCCCCCc1nc(-c2ccc(OC)nc2)c(C)c2c1[Si](C(C)C)(C(C)C)OC2	-0.329	-0.603	0.445	-0.0398	-0.257	-0.0462	-0.154	-0.129	-0.391	-0.304
CC(C)C[C@@H]1NC(=O)[C@H]2C[C@@H](C(=O)O)[C@@H](c3cccc(OCCO)c3)N2C1=O	-0.239	2.62	0.779	-0.418	-0.2	-0.0704	-0.0289	-0.0503	0.884	0.209
COC(=O)[C@@]1(Cc2ccccc2)[C@H]2c3cc(C(=O)N(C)C)n(Cc4nc5ccccc5[nH]4)c3C[C@H]2CN1C(=O)c1ccccc1	1.33	0.401	-0.4	0.492	1.2	0.0328	0.108	2.16	1.62	1.3
CN1C(=O)C2CC=C(C3=CCO[C@@H]3[C@H]3CCCN3S(=O)(=O)c3ccccc3[N+](=O)[O-])CC2C1=O (stereo not given in full)	-0.351	-0.0844	-0.377	-0.194	-0.0107	-0.242	-0.2	-0.0116	0.0183	0.0302
COCCOC(=O)N1C(=O)[C@@]2(c3cc(C#CCCO)ccc31)[C@H](c1ccc(O)cc1)N1[C@H](c3ccccc3)[C@H](c3ccccc3)OC(=O)[C@H]1[C@@H]2C(=O)NC[C@H](O)c1ccccc1	0.495	-1.02	0.285	0.212	0.0658	-0.027	0.204	1.05	0.981	0.367
COc1cc(Cc2cc3c(c(CCc4ccccc4)n2)[Si](C(C)C)(C(C)C)O[C@H]3c2ccccc2)cc(OC)c1OC	-1.18	-2.37	0.151	-0.448	-0.425	-0.0107	-0.138	-0.0827	0.415	0.537
CCCCN1CC=CC23O[C@@H]4/C=C\CCC(C)OC(=O)C4[C@H]2C(=O)N(CCO)[C@@H]3C1=O (stereo not given in full)	-0.391	-0.58	-0.99	-0.896	-0.272	-0.171	-0.2	0.171	3.55	-0.238
[N-]=[N+]=Nc1ccccc1C[C@]1(C(N)=O)COC(c2ccc(OCCCO)cc2)=N1	0.66	-1.17	-0.899	0.707	0.694	-0.0462	0.486	0.381	1.02	-0.364
CN(C)C(=O)[C@]1(CCS(=O)(=O)c2ccccc2)N=C(c2ccc(OCCCO)cc2)O[C@@H]1c1ccccc1CN=[N+]=[N-]	0.924	-2.39	-0.0755	1.98	0.68	0.0215	-0.0891	0.463	1.48	1.71
C=C[C@@H](CO)NS(=O)(=O)c1ccc(Br)cc1	-1.71	0.0931	-0.671	-1.05	-0.453	-0.208	-0.153	-0.158	0.127	-0.796
C=CCOC(=O)[C@H]1[C@@H]2C(=O)O[C@@H](c3ccccc3)[C@@H](c3ccccc3)N2[C@@H](c2ccc(OCCOC(=O)[C@@H]3C[C@@H]4C(=O)N[C@@H](Cc5ccccc5)C(=O)N4[C@@H]3c3ccc(O)cc3)cc2)[C@]12C(=O)Nc1ccc(I)cc12	1.27	-1.64	0.898	0.367	0.242	-0.152	-0.154	-0.432	-0.164	0.875
COC(=O)C1(CC(C)C)C=C2C(=C(C)C(=O)C2C)CN1 (stereo not given)	-0.412	-1.01	-0.253	0.0595	0.89	0.432	1.79	0.825	0.653	0.096
CC(C)[Si](C#Cc1ccccc1)(O[C@H](c1ccccc1)c1cn(Cc2ccccc2)nn1)C(C)C	0.657	0.167	0.0441	-0.49	-1.67	-0.169	-0.138	-0.138	0.567	0.579
COCCOC(=O)N1C(=O)[C@@]2(c3cc(C#CC4=CCCCC4)ccc31)[C@H](C(=O)N1CCCCCCC1)[C@H]1C(=O)O[C@H](c3ccccc3)[C@H](c3ccccc3)N1[C@@H]2c1ccccc1OCCO	1.37	-0.794	0.327	1.78	0.759	0.16	0.926	1.2	1.94	1
CC[C@@H](O[Si](C#C[Si](C(C)C)(C(C)C)C(C)C)(C(C)C)C(C)C)c1cn([C@H](C)c2ccccc2)nn1	0.818	-0.772	0.435	-0.273	-0.0786	-0.0758	0.0637	-0.28	0.651	0.188
CO[C@H]1O[C@H](CO)[C@@H](OC(=O)CCc2ccccc2)[C@@H]2OC(=O)[C@@H](Cc3ccc4ccccc4c3)C/C=C/C[C@H](Cc3ccc4ccccc4c3)C(=O)O[C@@H]12	0.349	0.228	-0.817	-0.452	-0.119	-0.202	-0.0709	-0.266	-0.0222	1.33
